# From PubChem BioAssay
# Several values for one entry are separate records, joined by “and”; a condition that tells them apart may be missing. Equal values may be shown once. Activity calls are given as the source filed them. Unless noted, how the calls were made is not given here.
# Assays:
# [1] = P. berghei load reduction in hepatocytes – cell-based, HepG2, luciferase luminescence, HepG2 viability, primary screen (AID 624349; in the data active means parasite load remaining mostly below about 12%, no sharp cut-off; inactive means mostly above about 10%;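 further: 100% = mean of DMSO negative control wells on the same plate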); settings: P. berghei liver stage in HepG2, luciferase luminescence, concentration not given here; parasite load remaining: stronger effect = lower value; viability: measured here: HepG2 viability without parasites
# [2] = signal quenchers or enhancers, Cy5 substrate/SSB – biochemical, NIH Clinical Collection, E. coli SSB, artefact control for HCV NS3 helicase inhibitor project (AID 743268); settings: Cy5-oligo bound E. coli SSB, fluorescence interference
# [3] = tested on: Hepatitis C virus NS3 helicase; assay: blockers of NS3h binding to DNA – biochemical, fluorescence polarization, NIH Clinical Collection, primary screen (AID 743270); settings: NS3 helicase binding to Cy5-dT15 DNA, stronger effect = higher value, concentration not given here
# [4] = molecular target: Single-stranded DNA-binding protein (Escherichia coli (strain K12)) (UniProt P0AGE0); assay: SSB-ssDNA binding inhibitors – biochemical, fluorescence polarization, NIH Clinical Collection, counter-screen for HCV NS3 helicase inhibitor project (AID 743271; in the data active means inhibition above about 28%); settings: E. coli SSB-DNA binding, stronger effect = higher value, concentration not given here
# [5] = compounds distorting NS3 helicase fluorescence signal – biochemical, NIH Clinical Collection, artefact control for HCV NS3 helicase inhibitor project (AID 743272); settings: fluorescence interference counterscreen, HCV NS3 helicase assay; stronger effect = lower value;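 further: HCV NS3 helicase with a Cy5 labelled single stranded DNA probe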
# [6] = tested on: Neuropilin-2 / VEGF-C interaction (human); assay: small molecules blocking Neuropilin-2/VEGF-C interaction – biochemical, microplate binding format, z-score (AID 743281); settings: microplate NRP2/VEGF-C binding assay; stronger effect = lower value
# [7] = modulation of C. elegans fzo-1 (AID 1259413);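 further: fzo-1 mutant C. elegans worms in liquid wells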; settings: C. elegans fzo-1 modulator screen, mean read-out; stronger effect = higher value
# [8] = viability loss with induced miR-34 in A549 – imaging, A549 dox-inducible miR-34, nuclei and caspase counts, primary screen (AID 1347080;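 active means compounds whose cell count with miR-34 switched on is under 0.7 times the count with it off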); settings: A549 miR-34 inducible, Hoechst nuclei count, 48 h
# [9] = galactose survival enhancers in mitochondrial complex I cybrids – cell-based, galactose medium, ATP luminescence, primary screen (AID 1645843;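 active means z-score of at least 1.8 in each of two replicates, scored against plate mean and spread of sample wells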;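 further: positive z means more ATP and so rescue of galactose-driven cybrid death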); settings: complex I mutant cybrid cells, 72 h, stronger effect = higher value
# [10] = tested on: F380Y; assay: BK channel mutant inhibitors and activators – cell-based, U2OS BacMam, thallium flux, beta subunits, selectivity assay, profiling panel (AID 1259406;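 active means thallium flux through the channel raised or lowered by more than 3 SD from vehicle-only wells, actives on both sides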;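 further: initial slope of Thallos dye fluorescence rise after thallium is added; log ratio against the mean of 0.3% DMSO vehicle wells on the same plate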); settings: U2OS BacMam BK variants, at 30 µM
# [11] = tested on: F380Y/beta1; assay: as above; settings: U2OS BacMam BK variants, at 30 µM
# [12] = tested on: F380Y/beta2Delta; assay: as above; settings: U2OS BacMam BK variants, at 30 µM
# [13] = tested on: F380Y/beta4; assay: as above; settings: U2OS BacMam BK variants, at 30 µM
# [14] = molecular target: Calcium-activated potassium channel subunit alpha-1 (Homo sapiens) + Leucine-rich repeat-containing protein 26 (Homo sapiens) (UniProt Q12791+Q2I0M4); assay: as above; settings: U2OS BacMam BK variants, F380Y/Slo1WT/gamma1, at 30 µM
# [15] = tested on: R275C; assay: as above; settings: U2OS BacMam BK variants, at 30 µM
# [16] = tested on: R275C/beta1; assay: as above; settings: U2OS BacMam BK variants, at 30 µM
# [17] = tested on: R275C/beta2Delta; assay: as above; settings: U2OS BacMam BK variants, at 30 µM
# [18] = tested on: R275C/Slo1WT/beta2; assay: as above; settings: U2OS BacMam BK variants, at 30 µM
# [19] = EMT-state selective cytotoxicity in co-culture – imaging, PC-3E GFP, TEM4-18 mCherry, primary screen (AID 1345086;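 active means compounds killing one labelled cell type while sparing the other, by normalised counts and ratio limits, not self-fluorescent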;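 further: cells exposed to compound for 72 h before imaging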;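 on red/green cell ratio (normalised): normalised mesenchymal count divided by normalised epithelial count so high means epithelial killing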); settings: PC-3E GFP / TEM4-18 mCherry co-culture, imaging cell counts, at 1 µM
# [20] = measured here: relative caspase fold change +Dox/-Dox
# [21] = measured here: total cells with miR-34 induction, stronger effect = lower value
# [22] = measured here: total cells without miR-34 induction
# Sequence of Calcium-activated potassium channel subunit alpha-1 (Homo sapiens) + Leucine-rich repeat-containing protein 26 (Homo sapiens) (Q2I0M4 whole entry, looked up, one chain of several): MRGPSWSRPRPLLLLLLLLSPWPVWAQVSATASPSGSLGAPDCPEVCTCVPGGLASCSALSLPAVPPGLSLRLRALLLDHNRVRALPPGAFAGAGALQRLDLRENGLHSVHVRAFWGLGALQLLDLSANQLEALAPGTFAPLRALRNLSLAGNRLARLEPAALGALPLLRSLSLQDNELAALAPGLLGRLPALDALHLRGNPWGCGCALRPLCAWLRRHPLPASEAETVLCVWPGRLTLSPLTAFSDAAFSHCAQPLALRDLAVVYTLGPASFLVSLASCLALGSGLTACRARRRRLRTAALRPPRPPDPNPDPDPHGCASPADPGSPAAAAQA
smiles,measurement,setting,value
CCCCCCCCCOc1ccc2[nH]cc(CCN)c2c1,parasite load remaining,[1],0.13% (inactive)
same,viability,[1],3.42%
same,fluorescence ratio,[2],0.97 (inactive)
same,inhibition,[3],-8.08% (inactive)
same,inhibition,[4],67.3% (active)
same,fluorescence ratio,[5],0.61 (active)
same,z-score,[6],-2.82 (inactive)
same,mean signal,[7],264 (inactive)
same,fold change,[8]; stronger effect = lower value,0.664 (active)
same,fold change,[8]; [20],1.96
same,cell count,[8]; [21],4000
same,cell count,[8]; [22],6020
same,z-score,[9],-1.44 (inactive)
C[C@]12CC(=CO)C(=O)C[C@@H]1CC[C@@H]1[C@@H]2CC[C@@]2(C)[C@H]1CC[C@]2(C)O,parasite load remaining,[1],62.4% (inactive)
same,viability,[1],66.1%
same,fluorescence ratio,[2],1.04 (inactive)
same,inhibition,[3],5.15% (inactive)
same,inhibition,[4],3.75% (inactive)
same,fluorescence ratio,[5],1.01 (inactive)
same,log fold change Tl+ flux,[10],0.111 (active)
same,log fold change Tl+ flux,[11],0.204 (active)
same,log fold change Tl+ flux,[12],0.171 (active)
same,log fold change Tl+ flux,[13],0.113 (active)
same,log fold change Tl+ flux,[14],0.208 (active)
same,log fold change Tl+ flux,[15],0.0626 (inactive)
same,log fold change Tl+ flux,[16],0.301 (active)
same,log fold change Tl+ flux,[17],0.261 (active)
same,log fold change Tl+ flux,[18],0.0227 (inactive)
O=C1CCC2(O)[C@H]3Cc4ccc(O)c5c4[C@@]2(CCN3CC2CC2)[C@H]1O5 (stereo partly specified),mean signal,[7],227 (inactive)
CC[C@@H]1/C=C/C=C/C[C@H](C)[C@@H](O)[C@](C)(O)C(=O)[C@H](C)[C@@H](O)[C@H](C)C(=O)[C@H](C)[C@@H](O)[C@H](C)/C=C/C(=O)O[C@H]2[C@@H](C)[C@@H](CC1)O[C@@]1(CC[C@@H](C)[C@@H](C[C@H](C)O)O1)[C@@H]2C,mean signal,[7],201 (inactive)
same,red/green cell ratio (normalised),[19]; actives lie on both sides,0.51 (inactive)
same,normalised cell number,[19]; measured here: epithelial PC-3E GFP cell survival,1.1
same,normalised cell number,[19]; measured here: mesenchymal TEM4-18 mCherry cell survival,0.56
same,fold change,[8]; stronger effect = lower value,0.872 (inactive)
same,fold change,[8]; [20],0.921
same,cell count,[8]; [21],989
same,cell count,[8]; [22],1130
CC1CCC[C@H](O)CCCCCc2cc(O)cc(O)c2C(=O)O1 (stereo partly specified),parasite load remaining,[1],34.2% (inactive)
same,viability,[1],64.7%
same,fluorescence ratio,[2],1.04 (inactive)
same,inhibition,[3],2.77% (inactive)
same,inhibition,[4],0.67% (inactive)
same,fluorescence ratio,[5],0.99 (inactive)
same,z-score,[6],-0.653 (inactive)
same,mean signal,[7],252 (inactive)
same,log fold change Tl+ flux,[10],0.0327 (inactive)
same,log fold change Tl+ flux,[11],0.0798 (inactive)
same,log fold change Tl+ flux,[12],-0.0124 (inactive)
same,log fold change Tl+ flux,[13],0.0166 (inactive)
same,log fold change Tl+ flux,[14],0.0353 (inactive)
same,log fold change Tl+ flux,[15],-0.00393 (inactive)
same,log fold change Tl+ flux,[16],0.141 (active)
same,log fold change Tl+ flux,[17],0.1 (active)
same,log fold change Tl+ flux,[18],0.035 (inactive)
CC[C@@H](C(N)=O)N1CCCC1=O,parasite load remaining,[1],91.8% (inactive) and 41.8% (inactive)
same,viability,[1],70% and 106%
same,fluorescence ratio,[2],1.01 (inactive)
same,inhibition,[3],7.52% (inactive)
same,inhibition,[4],9.91% (inactive)
same,fluorescence ratio,[5],1.02 (inactive)
same,z-score,[6],-0.78 (inactive)
same,mean signal,[7],234 (inactive)
same,fold change,[8]; stronger effect = lower value,1.08 (inactive) and 0.876 (inactive)
same,fold change,[8]; [20],1.59 and 0.289
same,cell count,[8]; [21],11300 and 10400
same,cell count,[8]; [22],10400 and 11900
same,z-score,[9],0.685 (inactive) and 0.535 (inactive)
same,log fold change Tl+ flux,[10],-0.0178 (inactive)
same,log fold change Tl+ flux,[11],-0.022 (inactive)
same,log fold change Tl+ flux,[12],-0.0158 (inactive)
same,log fold change Tl+ flux,[13],0.0243 (inactive)
same,log fold change Tl+ flux,[14],-0.0482 (inactive)
same,log fold change Tl+ flux,[15],0.037 (inactive)
same,log fold change Tl+ flux,[16],-0.0285 (inactive)
same,log fold change Tl+ flux,[17],-0.00577 (inactive)
same,log fold change Tl+ flux,[18],-0.0311 (inactive)
O[C@@H]1CCCC[C@H]1N1CCC(c2ccccc2)CC1,parasite load remaining,[1],78.7% (inactive) and 101% (inactive)
same,viability,[1],93.8% and 73%
same,fluorescence ratio,[2],0.98 (inactive)
same,inhibition,[3],1.19% (inactive)
same,inhibition,[4],0.67% (inactive)
same,fluorescence ratio,[5],0.91 (inactive)
same,z-score,[6],-0.802 (inactive)
same,mean signal,[7],231 (inactive)
same,fold change,[8]; stronger effect = lower value,0.933 (inactive) and 0.866 (inactive)
same,fold change,[8]; [20],1.17 and 0.745
same,cell count,[8]; [21],8520 and 8230
same,cell count,[8]; [22],9130 and 9500
same,z-score,[9],-0.07 (inactive)
O=C1Nc2ccc(Cl)cc2C(c2ccccc2Cl)=NC1O (stereo unspecified),parasite load remaining,[1],64.7% (inactive)
same,viability,[1],68.3%
same,fluorescence ratio,[2],0.98 (inactive)
same,inhibition,[3],-3.71% (inactive)
same,inhibition,[4],-0.39% (inactive)
same,fluorescence ratio,[5],0.96 (inactive)
same,z-score,[6],-0.398 (inactive)
same,mean signal,[7],233 (inactive)
same,fold change,[8]; stronger effect = lower value,0.901 (inactive)
same,fold change,[8]; [20],1.36
same,cell count,[8]; [21],9700
same,cell count,[8]; [22],10800
same,z-score,[9],0.845 (inactive)
NC(=NCc1ccc(Cl)cc1)SCCCc1cnc[nH]1,parasite load remaining,[1],42% (inactive)
same,viability,[1],63.6%
same,fluorescence ratio,[2],0.97 (inactive)
same,inhibition,[3],-2.84% (inactive)
same,inhibition,[4],0.39% (inactive)
same,fluorescence ratio,[5],0.97 (inactive)
same,z-score,[6],-0.336 (inactive)
same,mean signal,[7],232 (inactive)
same,fold change,[8]; stronger effect = lower value,0.914 (inactive)
same,fold change,"[8]; stronger effect = lower value, cell number ratio, induced over uninduced",0.963 (inactive)
same,fold change,[8]; [20],0.654 and 0.836
same,cell count,[8]; [21],8670 and 7970
same,cell count,[8]; [22],9480 and 8280
same,z-score,[9],-1.21 (inactive) and 0.08 (inactive)
CCCCC/C=C\C/C=C\C/C=C\C/C=C\CCCC(=O)Nc1ccc(O)cc1,parasite load remaining,[1],94.1% (inactive)
same,viability,[1],87.5%
same,fluorescence ratio,[2],0.87 (inactive)
same,inhibition,[3],0.4% (inactive)
same,inhibition,[4],4.52% (inactive)
same,fluorescence ratio,[5],0.88 (inactive)
same,z-score,[6],0.572 (inactive)
same,mean signal,[7],245 (inactive)
same,fold change,[8]; stronger effect = lower value,1.04 (inactive) and 0.798 (inactive)
same,fold change,[8]; [20],0.71 and 1.12
same,cell count,[8]; [21],5430 and 5550
same,cell count,[8]; [22],5220 and 6950
same,z-score,[9],-0.695 (inactive)
O=C1CN=C(c2ccccc2)c2cc([N+](=O)[O-])ccc2N1,parasite load remaining,[1],89.5% (inactive)
same,viability,[1],68.5%
same,fluorescence ratio,[2],1.05 (inactive)
same,inhibition,[3],5.94% (inactive)
same,inhibition,[4],2.21% (inactive)
same,fluorescence ratio,[5],1.04 (inactive)
same,z-score,[6],1.12 (inactive)
same,mean signal,[7],253 (inactive)
same,fold change,[8]; stronger effect = lower value,0.945 (inactive)
same,fold change,[8]; [20],1.76
same,cell count,[8]; [21],9060
same,cell count,[8]; [22],9590
same,z-score,[9],1.3 (inactive)
same,log fold change Tl+ flux,[10],0.0223 (inactive)
same,log fold change Tl+ flux,[11],-0.0368 (inactive)
same,log fold change Tl+ flux,[12],0.0172 (inactive)
same,log fold change Tl+ flux,[13],0.0387 (inactive)
same,log fold change Tl+ flux,[14],0.000443 (inactive)
same,log fold change Tl+ flux,[15],-0.0214 (inactive)
same,log fold change Tl+ flux,[16],-0.097 (active)
same,log fold change Tl+ flux,[17],0.0168 (inactive)
same,log fold change Tl+ flux,[18],0.00947 (inactive)
